# Source: PubChem
# This is one part of a sample in which hits are shown more often than they occur.
# LmPK inhibitor: inhibitors of Leishmania mexicana pyruvate kinase; Q27686; purified LmPK, Kinase-Glo ATP luminescence, 1 h; Potency, µM (series often up to 57.5 µM), for inactives: at the highest dose activity change, negative = inhibition, hits mostly inhibitors; 290,000 compounds, 0.37% hits; AID 1721; note: potency is the fitted concentration of half-maximal effect; % is set by controls: 0 for no effect and ±100 for the full control effect
#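 Pyruvate kinase activity monitored as ATP production (luciferase luminescence). Conditions: 0.1 nM enzyme, 0.5 mM PEP, 0.1 mM ADP, 1 h, RT; normalized against uninhibited and no-enzyme wells.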
# Cycloheximide cs: affects cycloheximide protein synthesis inhibition readout, counter-screen; cell reporter, cycloheximide protein synthesis inhibition counterscreen; max response, %; 300,000 compounds, 12% hits; in the data active = max response mostly above about 13%, no sharp cut-off; inactive = mostly below about 14%; note: read at 38.3 µM for the half of the compounds with a filed dose; 0% is about no effect
# RE007 growth inh: less growth of the S. pombe RE007 Vpr strain. Potency, µM (highest dose often 92.2 µM), for the others: top-dose activity change, negative = less growth, usual class: inhibitors. S. pombe RE007 Vpr strain, BacTiter-Glo ATP luminescence, 24 h. 360,000 compounds, 0.21% hits; active = well fitted falling curve with a large enough effect; inconclusive = small, poorly fitted or top-dose-only effect; inactive = no such curve, though single readings can be large or run the other way; note: potency is the fitted concentration of half-maximal effect; % is set by controls: 0 for no effect and ±100 for the full control effect; nearly all actives have a fitted effect of over 50% in size
#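 Fission yeast strain RE007, carrying one chromosomally integrated HIV-1 vpr copy, was seeded at OD 0.01 in PMG+AL medium with 23 nL pinned compound. After 24 h at 30 °C and 99% humidity, viability was read by BacTiter-Glo luminescence.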
# FBPA Giardia inh: Giardia lamblia aldolase inhibition; A8B2U2; purified Giardia FBPA; Potency, µM (top dose mostly 59.6 µM), without a hit: at the highest dose activity, negative = inhibition, hits mostly inhibitors; 290,000 compounds, 0.71% hits; AID 2451; note: potency is the fitted concentration of half-maximal effect; % is set by controls: 0 for no effect and ±100 for the full control effect; nearly all actives have a fitted effect of over 55% in size
# Target sequence (A8B2U2 whole entry, looked up): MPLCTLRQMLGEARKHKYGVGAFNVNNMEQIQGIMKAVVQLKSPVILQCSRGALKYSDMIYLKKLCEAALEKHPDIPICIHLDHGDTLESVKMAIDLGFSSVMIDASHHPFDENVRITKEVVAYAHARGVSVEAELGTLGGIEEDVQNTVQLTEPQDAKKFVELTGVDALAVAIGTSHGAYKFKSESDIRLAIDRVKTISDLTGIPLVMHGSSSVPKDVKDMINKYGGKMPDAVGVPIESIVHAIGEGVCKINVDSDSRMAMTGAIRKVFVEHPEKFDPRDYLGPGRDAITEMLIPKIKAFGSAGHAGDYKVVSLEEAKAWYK
#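 Giardia FBPA (40 nM reagent) was preincubated 10 min at RT with compound (up to 57.5 uM final), then substrate plus GAPDH/TPI/NAD/arsenate coupling system with diaphorase/resazurin was added; resorufin fluorescence (525/598 nm) was read after 20 min.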
# Shiga toxin inh: Shiga toxin inhibition; AID 2315; Vero cells, Shiga toxin protein synthesis inhibition reporter; inhibition, % at 38.7 µM; 290,000 compounds, 9.2% hits; in the data active = inhibition mostly above about 28%, no sharp cut-off; inactive = mostly below about 43%; note: 0% is about no effect
# Tb PYK inh: T. brucei pyruvate kinase inhibition; TbPYK enzyme, Kinase-Glo Plus ATP luminescence, 45 min; 410,000 compounds, 0.12% hits; AID 624173; Potency, µM (highest dose often 76.8 µM), for inactives: at the highest dose activity, negative = inhibition, hits mostly inhibitors; note: potency is the fitted concentration of half-maximal effect; % is set by controls: 0 for no effect and ±100 for the full control effect; nearly all actives have a fitted effect of over 50% in size
#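 Screened from lowest to highest concentration, compounds were pinned into TbPYK/substrate mixtures, and ADP (130 uM final) was added. Plates sat at room temperature for 45 min prior to Kinase-Glo Plus detection by luminescence.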
# Starred values were filed as active, the others as inactive; ? = inconclusive; / = not tested or not shown; [ ] = remark or other dose. Unless noted, calls come from the whole dose curve; as a rule, active = well fitted curve in the direction sought with a large enough effect; inconclusive = small, poorly fitted or top-dose-only effect, or another doubt; inactive = no such curve, though single readings can be large; an effect the other way counts as inactive or inconclusive.
SMILES,LmPK inhibitor,Cycloheximide cs,RE007 growth inh,FBPA Giardia inh,Shiga toxin inh,Tb PYK inh
COc1ccc(CNC(=O)c2cc3cccc4c3n2CC(C)S4)cc1 (configuration not stated),/,/,/,/,/,1.4%[15.4 µM]
Cc1csc(NC(=O)c2ccccc2C(=O)O)n1,-14.8%,-2.6,9.6%[3.69 µM],1.6%,-4.2,/
Cc1noc(C)c1CSc1nnc(-c2cccnc2)n1C1CCCCC1C (configuration not stated),-12.3%,-2.6,8.8%,0.2%,-7.6,-23.5%
CC(OC(=O)CNC(=O)c1ccc2ccccc2c1)C(=O)N(C)C1CCCCC1 (configuration not stated),/,/,-16.4%,/,/,3.2%
Nc1c(Br)cc2oc(-c3ccccc3)nc2c1Br,-4.4%,17.8*,11.1%,1.6%,33.1,0.5%
CCOC(=O)c1ccc(NC(=O)CCc2c(C)nc3nc[nH]n3c2=O)cc1,/,/,/,/,/,-8.5%
COc1ccc(C(=O)N/C(=C\c2ccc3c(c2)OCO3)C(=O)Nc2ccc(C(=O)O)cc2)cc1,2.5%,-1.1,6.8%,10.9%,-1.0,1.1%
COc1ccc(-c2nnn(CC(=O)N3CCOCC3)n2)cc1,8.4%,-1.5,21.1%,2.0%,-6.8,0.8%
Cn1c(SCc2cccc(F)c2)nnc1-c1ccncc1,-0.7%,-1.8,-13.0%,2.6%,-7.7,-4.9%
CC1(C(=O)NS(=O)(=O)c2ccc3ccccc3c2)CCN1C(=O)Cc1ccc(Cl)cc1Cl (configuration not stated),/,/,13.1%[18.4 µM],/,/,2.3%
Cc1ccc(OCC(=O)NC2=NCCS2)cc1,-20.1%,24.7*,-7.9%,-1.1%,8.2,-4.7%
COC(=O)COc1cccc(NC(=O)c2ccccc2)c1,-6.7%,1.2,-10.5%,-0.3%,-5.7,0.3%
CC(Sc1ccccn1)C(=O)Nc1ccc(S(N)(=O)=O)cc1 (configuration not stated),3.0%,0.6,0.4%,0.2%,-0.9,3.1%
CCOC(=O)c1c(Nc2ccc(C)c(C)c2)nnc(-c2ccccc2)c1-c1ccccc1,/,/,/,/,/,-7.0%
C/C(=N\NC(=O)c1cccs1)c1ccc(C(=O)O)s1,0.5%,64.0*,-15.1%,-0.4%,82.5*,-4.8%
O=C(Nc1cccc2ccccc12)c1ccc([N+](=O)[O-])o1,0.5%,31.0*,?,-4.2%,31.0*,0.4%
CCC(C)NC(=O)c1cc2c(=O)n3ccccc3nc2s1 (configuration not stated),0.3%,34.9*,-7.7%,-3.0%,31.8*,-9.8%
COC1OCC(O)C(NC(=O)N(C)N=O)C1O (configuration not stated),/,/,18.0%,/,/,-1.1%
Nc1nnc(Cc2ccc(Cl)cc2Cl)s1,-2.8%,1.5,6.9%,1.7%,-11.9,7.1%
COc1ccc(-c2ccc(SCC(=O)NC3CCCC3)nn2)cc1,/,/,-2.6%,/,/,2.3%
c1ccc(Nc2nc(-c3ccccc3)nc3ccccc23)cc1,9.9%,-3.0,-26.1%,3.4%,/,-1.1%
Cc1[nH]c2ccccc2c1/C=C(\C#N)C(=O)NCC1CCCO1 (configuration not stated),6.5%,18.3*,-8.2%,-12.8%,16.0,1.4%
COC(=O)[C@@H](NC(=O)N1CCc2nc(COc3ccccc3)c3c(c2C1)CO[C@@H](C)C3)C(C)C,-2.1%[11.5 µM],/,/,-1.2%[12.9 µM],/,/
C#CCN1C=C(C(=O)OCC)C(C)N(Cc2ccccc2I)S1(=O)=O (configuration not stated),/,/,5.2%,/,/,3.4%
CS(=O)(=O)N1N=C(c2cccs2)CC1c1ccccc1F (configuration not stated),4.9%,-1.7,-3.8%,3.3%,11.8,-7.2%
SMILES,LmPK inhibitor,Cycloheximide cs,RE007 growth inh,FBPA Giardia inh,Shiga toxin inh,Tb PYK inh
O=C1NC(c2cccs2)Nc2sc3c(c21)CCCC3 (configuration not stated),-4.3%,38.4*,-2.7%,?,87.3*,?
COc1ccc(/C=N/NC(=O)c2ccncc2)cc1CSc1nc2ccccc2s1,-0.2%,8.7,2.1%,-13.1%,9.3,5.5%
COc1ccc(S(=O)(=O)N2CCCCC2)cc1NS(=O)(=O)c1ccccc1,/,/,9.7%,/,/,-6.6%
O=C(O)c1ccc(N/N=C/C=C/c2ccccc2)cc1,-6.7%,42.0*,-24.7%,3.5%,54.9*,3.4%
Cc1ccc(/C=C/c2onc(C)c2S(=O)(=O)N2CCC(C(=O)NCc3ccc(OC(C)C)cc3)CC2)cc1,/,/,/,/,/,-6.4%
C/C(CC(=O)Nc1ccc(OCc2ccccc2)cc1)=N\NC(=O)C(=O)Nc1ccccc1C,0.2%,26.3*,-9.1%,-8.5%,65.1*,-7.9%
O=C(CSc1ncc(-c2ccccc2)[nH]1)Nc1ccccc1,2.9%,7.0,-14.0%,-6.1%,3.4,1.8%
COc1cccc(CSc2nccn2C)c1,0.8%,12.7,1.8%,?,3.6,2.0%
CC(C)N(C)c1ncnc2c1ncn2[C@H]1CN(Cc2ccc3c(c2)OCO3)C[C@@H](CO)O1,/,/,11.8%,/,/,-6.1%
COc1ccc(NC(=O)C2Cc3ccccc3CN2C(=O)c2ccco2)cc1 (configuration not stated),-6.6%,20.5*,-17.9%,/,43.2,-2.0%
O=C(NCc1ccco1)c1ccc(Oc2ccccc2)cc1,4.1%,54.5*,-14.2%,-18.9%,75.7*,-4.3%
COc1ccc(-c2nnc(SCC(=O)N3CCOCC3)o2)cc1,-2.3%,16.8,11.7%,-5.4%,122.2*,-1.6%
COc1ccc(NC(=O)C2CC(c3c(F)cccc3Cl)=NO2)cc1OC (configuration not stated),-2.7%,21.0*,-12.6%,-0.1%,/,6.4%
O=C(Nc1ccccc1N1CCCC1)c1ccc([N+](=O)[O-])o1,-2.8%,36.1*,-23.1%,/,41.4*,0.2%
Cc1ccc(NC(=O)/C=C/c2ccc3c(c2)OCO3)nc1,1.6%,56.5*,7.2%,-3.8%,147.1*,-7.9%
COc1ccc(N(C)S(=O)(=O)c2cccc(C(=O)OCC(=O)Nc3cc(C)ccc3OC)c2)cc1,/,/,-0.5%,/,/,-2.1%
Cc1ccc(Sc2ncccc2COC(=O)NC(C)C)cc1,-0.2%,36.6*,1.9%,4.9%,117.6*,8.1%
Cc1ccc(NC(=O)N(C2=NCC(C)S2)c2ccccc2)cc1 (configuration not stated),/,/,0.6%,/,/,7.8%
COc1ccc(N2CCN(C(=O)CSc3ccccc3N)CC2)cc1,0.2%,12.4*,10.7%,-6.7%,-2.6,-27.5%
Cc1occc1C(=O)Nc1nnc(-c2cccs2)s1,-8.2%,33.9*,-8.4%,6.2%,106.5*,-9.1%
O=C(CCSc1ccc(Cl)cc1)N1CCN(c2ccc(O)cc2)CC1,-2.7%,27.3*,19.4%,-6.6%,58.9*,?
O=C1N/C(=C/c2ccc(N3CCOCC3)o2)C(=O)N1c1ccccc1,-5.0%,20.2*,-15.6%,?,13.9,?
CCCc1cc(=O)n2c(C(=O)Nc3ccc(OCC)cc3)c(C(=O)Nc3ccc(C)cc3)sc2n1,/,/,/,/,/,-7.0%
CCOC(=O)c1cc(-c2ccc(OC)cc2OC)nn1-c1ccc(C(=O)O)cc1,-0.5%,20.6*,-8.6%,0.0%,5.2,0.6%
